Data: PubChem BioAssay (NCI)
The panel holds about 79,000 compounds, 15% with a hit somewhere; the sample as a whole holds those more often. Calls of active or inactive are those of the source. Cut-off read from the data, not from the text of the source: active = growth inhibition above about 70%; inactive = the rest.

What was measured:
[1] = NCI Yeast Anticancer Drug Screen. Data for the mec2-1 strain (AID 157); conditions: S. cerevisiae mec2-1 strain, active compounds read high
Method in brief: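 Readout is yeast growth inhibition, normalised to vehicle-treated controls, in the mec2-1 strain exposed to compound.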

[2] = NCI Yeast Anticancer Drug Screen. Data for the rad14 strain (AID 159);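 note: 0% = growth of vehicle-treated control cultures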; conditions: S. cerevisiae rad14 strain growth inhibition, active compounds read high
Method in brief: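 Screen for anticancer potential: a yeast strain altered in DNA damage repair is grown with compound, and reduced growth is quantified against vehicle controls.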

[3] = NCI Yeast Anticancer Drug Screen. Data for the sgs1 mgt1 strain (AID 161);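 note: 0% = growth of cultures given vehicle only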; conditions: S. cerevisiae sgs1 mgt1 strain, active compounds read high
Method in brief: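 Yeast cells carrying a defined DNA-repair defect were exposed to test compounds. Growth inhibition was measured relative to vehicle-treated controls.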

[4] = NCI Yeast Anticancer Drug Screen. Data for the CLN2oe strain (AID 163);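 note: 0% = growth of vehicle-only control cultures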; conditions: S. cerevisiae CLN2oe strain, active compounds read high
Method in brief: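 Values reflect how much compound exposure reduced yeast growth, referenced to vehicle-exposed cells. Assay organism is a strain with a defined genetic change affecting cell-cycle control.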

[5] = NCI Yeast Anticancer Drug Screen. Data for the cln2 rad14 strain (AID 165);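 note: 0% = growth equal to vehicle treated cultures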; conditions: S. cerevisiae cln2 rad14 strain, active compounds read high
Method in brief: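 Relative to vehicle controls, growth inhibition of compound-treated cln2 rad14 yeast was recorded.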

[6] = NCI Yeast Anticancer Drug Screen. Data for the bub3 strain (AID 167); conditions: S. cerevisiae bub3 mutant strain, active compounds read high
Method in brief: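 Screening used yeast with an engineered genetic alteration affecting cell cycle control. Compound-exposed cultures were compared with vehicle cultures, and reduced growth was taken as inhibition.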

[7] = NCI Yeast Anticancer Drug Screen. Data for the wt2 strain (AID 169);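 note: 0% = growth of vehicle-treated yeast cultures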; conditions: S. cerevisiae wt2 strain growth inhibition, active compounds read high
Method in brief: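 Values express reduction in yeast growth under compound treatment, referenced to vehicle-treated cells.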

[8] = NCI Yeast Anticancer Drug Screen. Data for the mlh1 strain (AID 171);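 note: 0% = growth of vehicle-treated control cultures of the same strain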; conditions: S. cerevisiae mlh1 strain growth inhibition, active compounds read high
Method in brief: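 Steps: expose the defined-mutant yeast strain to compound; expose a parallel culture to vehicle; measure growth; express compound effect as inhibition relative to the vehicle culture.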

[9] = NCI Yeast Anticancer Drug Screen. Data for the mlh1 rad18 strain (AID 175); conditions: S. cerevisiae mlh1 rad18 strain growth inhibition, active compounds read high
Method in brief: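 Test agents were incubated with a yeast strain of defined genotype (DNA damage repair defect). Inhibition of growth was derived by comparison with vehicle-exposed cultures.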

[10] = NCI Yeast Anticancer Drug Screen. Data for the rad18 strain (AID 177); conditions: S. cerevisiae rad18 mutant growth inhibition, active compounds read high
Method in brief: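 A genetically defined yeast mutant impaired in DNA damage repair was treated with test compounds, then its growth was measured against cultures receiving vehicle alone.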

[11] = NCI Yeast Anticancer Drug Screen. Data for the rad52 strain (AID 147);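 note: 0% = growth of vehicle-treated control cultures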; conditions: S. cerevisiae rad52 mutant growth inhibition, active compounds read high
Method in brief: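 Screen used a yeast mutant impaired in DNA repair. After compound exposure, growth was measured. Values reflect inhibition compared with vehicle-treated cells.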

[12] = NCI Yeast Anticancer Drug Screen. Data for the wt1 strain (AID 149);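 note: 0% = growth of vehicle-treated wt1 cultures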; conditions: S. cerevisiae wt1 strain (SPY 50644) growth inhibition, active compounds read high
Method in brief: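 Using yeast strain wt1, compound-induced growth inhibition was determined against vehicle-treated cultures.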

[13] = NCI Yeast Anticancer Drug Screen. Data for the rad50EPP+ strain (AID 151);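 note: 0% = growth of vehicle-treated control cultures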; conditions: S. cerevisiae rad50 mutant strain, active compounds read high
Method in brief: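 Exposing the rad50EPP+ strain to each compound, growth was compared with vehicle-only cultures to give inhibition.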

[14] = NCI Yeast Anticancer Drug Screen. Data for the mgt1 strain (AID 153); conditions: S. cerevisiae mgt1 mutant growth inhibition, active compounds read high
Method in brief: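 Genetically defined yeast (mgt1) treated with compound; inhibition of growth expressed against vehicle-treated controls.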

[15] = NCI Yeast Anticancer Drug Screen. Data for the rad50 strain (AID 155);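 note: 0% = growth of vehicle-only cultures of the same strain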; conditions: S. cerevisiae rad50 strain growth inhibition, active compounds read high
Method in brief: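 Relative growth inhibition (compound vs vehicle) was measured in yeast with a defined repair-gene alteration.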

[16] = NCI Yeast Anticancer Drug Screen. Data for the sgs1 strain (AID 173);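 note: 0% = growth of vehicle-only control cultures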; conditions: S. cerevisiae sgs1 mutant, active compounds read high
Method in brief: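 Treat defined-mutant yeast with compound; measure growth; calculate inhibition relative to vehicle-treated cells.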

[17] = at 5.0 µM (retest, dose inferred, filed as 0.5)
[18] = at 50.0 µM (retest, dose inferred, filed as 5.0)

Measured: growth inhibition

CC(/C=C/c1ccccc1)=N\NC(N)=S
inactive: [1]; [17] 15% | [1]; at 11.0 µM -6% | [1]; at 33.0 µM 4% | [1]; [18] 35% | [1]; at 50.0 µM 62.5% | [1]; at 100.0 µM 59% | [2]; at 1.2 µM -8% | [2]; at 3.7 µM 2% | [2]; at 11.0 µM -17% | [2]; at 33.0 µM -15% | [2]; at 100.0 µM 45% | [3]; [17] 58% | [4]; at 1.2 µM 7% | [4]; at 3.7 µM 20% | [4]; at 11.0 µM 16% | [4]; at 33.0 µM 25% | [4]; at 100.0 µM 46% | [5]; [17] -5% | [5]; [18] 15% | [6]; at 1.2 µM 9% | [6]; at 3.7 µM -8% | [6]; [17] 18% | [6]; at 11.0 µM -2% | [6]; at 33.0 µM -8% | [6]; [18] 44% | [6]; at 100.0 µM 13% | [7]; at 1.2 µM -46% | [7]; at 3.7 µM -38% | [7]; at 11.0 µM -43% | [7]; at 33.0 µM -9% | [7]; at 100.0 µM 65% | [8]; at 1.2 µM 5% | [8]; at 3.7 µM 19% | [8]; at 11.0 µM 20% | [8]; at 33.0 µM 37% | [8]; at 100.0 µM 58% | [9]; [17] 49% | [9]; at 50.0 µM 58.8% | [10]; at 1.2 µM 9% | [10]; at 3.7 µM 11% | [10]; at 11.0 µM 33% | [10]; at 33.0 µM 67%
active: [3]; [18] 87% | [3]; at 50.0 µM 86.1% | [5]; at 50.0 µM 83% | [6]; at 50.0 µM 83.5% | [9]; [18] 77% | [10]; at 100.0 µM 94%

Cc1cc2c3ccccc3c3ccccc3c2nn1
inactive: [11]; at 1.2 µM 2% | [11]; at 3.7 µM 21% | [11]; at 11.0 µM 60% | [12]; at 1.2 µM -7% | [12]; at 3.7 µM -6% | [12]; at 11.0 µM -8% | [12]; at 33.0 µM -8% | [12]; at 100.0 µM -5% | [13]; at 1.2 µM 13% | [13]; at 3.7 µM 38% | [13]; at 11.0 µM 56% | [13]; at 33.0 µM 60% | [13]; at 100.0 µM 52% | [14]; at 1.2 µM -4% | [14]; at 3.7 µM -6% | [14]; at 11.0 µM -5% | [14]; at 33.0 µM -4% | [14]; at 100.0 µM -6% | [15]; at 1.2 µM 5% | [15]; at 3.7 µM 25% | [15]; [17] 2% | [1]; at 1.2 µM 2% | [1]; at 3.7 µM 0% | [1]; [17] -46% | [1]; at 11.0 µM 10% | [1]; at 33.0 µM 7% | [1]; [18] -15% | [1]; at 50.0 µM 21.8% | [1]; at 100.0 µM 12% | [2]; at 1.2 µM 3% | [2]; at 3.7 µM 8% | [2]; at 11.0 µM 15% | [2]; at 33.0 µM 15% | [2]; at 100.0 µM 15% | [3]; [17] -61% | [3]; [18] -15% | [3]; at 50.0 µM 36.5% | [4]; at 1.2 µM -3% | [4]; at 3.7 µM -3% | [4]; at 11.0 µM 1% | [4]; at 33.0 µM 1% | [4]; at 100.0 µM 0% | [5]; [17] -59% | [5]; [18] -24% | [5]; at 50.0 µM 27.5% | [6]; at 1.2 µM -9% | [6]; at 3.7 µM -1% | [6]; [17] -64% | [6]; at 11.0 µM 7% | [6]; at 33.0 µM 9% | [6]; [18] -31% | [6]; at 50.0 µM 29.1% | [6]; at 100.0 µM 11% | [7]; at 1.2 µM -4% | [7]; at 3.7 µM -3% | [7]; at 11.0 µM -3% | [7]; at 33.0 µM -3% | [7]; at 100.0 µM -6% | [8]; at 1.2 µM 5% | [8]; at 3.7 µM -6% | [8]; at 11.0 µM 0% | [8]; at 33.0 µM 1% | [8]; at 100.0 µM -3% | [9]; [17] -88% | [9]; [18] -13% | [9]; at 50.0 µM 60.4% | [10]; at 1.2 µM -2% | [10]; at 3.7 µM 2% | [10]; at 11.0 µM 10% | [10]; at 33.0 µM 12% | [10]; at 100.0 µM 10%
active: [11]; at 33.0 µM 74% | [11]; at 100.0 µM 80% | [15]; at 11.0 µM 72% | [15]; at 33.0 µM 83% | [15]; [18] 77% | [15]; at 50.0 µM 94.7% | [15]; at 100.0 µM 79%

O=C(O)c1ccccc1/C=N/N=C1c2ccccc2-c2ccccc21
active: [5]; [18] 79%
inactive: [11]; at 1.2 µM -3% | [11]; at 3.7 µM -1% | [11]; at 11.0 µM -1% | [11]; at 33.0 µM 0% | [11]; at 100.0 µM 2% | [12]; at 1.2 µM -1% | [12]; at 3.7 µM 0% | [12]; at 11.0 µM 1% | [12]; at 33.0 µM 0% | [12]; at 100.0 µM 7% | [13]; at 1.2 µM -4% | [13]; at 3.7 µM 3% | [13]; at 11.0 µM -2% | [13]; at 33.0 µM 9% | [13]; at 100.0 µM 15% | [14]; at 1.2 µM -1% | [14]; at 3.7 µM 0% | [14]; at 11.0 µM 0% | [14]; at 33.0 µM -1% | [14]; at 100.0 µM 3% | [15]; at 1.2 µM 0% | [15]; at 3.7 µM -6% | [15]; [17] 10% | [15]; at 11.0 µM 7% | [15]; at 33.0 µM 0% | [15]; [18] 45% | [15]; at 50.0 µM 50.8% | [15]; at 100.0 µM 13% | [1]; at 1.2 µM -2% | [1]; at 3.7 µM -1% | [1]; [17] 2% | [1]; at 11.0 µM -2% | [1]; at 33.0 µM 0% | [1]; [18] 15% | [1]; at 50.0 µM 61.4% | [1]; at 100.0 µM 11% | [2]; at 1.2 µM 0% | [2]; at 3.7 µM -1% | [2]; at 11.0 µM 0% | [2]; at 33.0 µM -10% | [2]; at 100.0 µM 8% | [3]; [17] -7% | [3]; [18] 60% | [3]; at 50.0 µM 50% | [4]; at 1.2 µM -4% | [4]; at 3.7 µM 0% | [4]; at 11.0 µM 0% | [4]; at 33.0 µM -5% | [4]; at 100.0 µM 1% | [5]; [17] -23% | [5]; at 50.0 µM 45.7% | [6]; at 1.2 µM -3% | [6]; at 3.7 µM -1% | [6]; [17] -9% | [6]; at 11.0 µM 9% | [6]; at 33.0 µM 7% | [6]; [18] -3% | [6]; at 50.0 µM 48.5% | [6]; at 100.0 µM 4% | [7]; at 1.2 µM -1% | [7]; at 3.7 µM 0% | [7]; at 11.0 µM -1% | [7]; at 33.0 µM 0% | [7]; at 100.0 µM 5% | [16]; at 1.2 µM 0% | [16]; at 3.7 µM 2% | [16]; at 11.0 µM 1% | [16]; at 33.0 µM 4% | [16]; at 100.0 µM 3% | [9]; [17] -1% | [9]; [18] 39% | [9]; at 50.0 µM 68.5% | [10]; at 1.2 µM -3% | [10]; at 3.7 µM -1% | [10]; at 11.0 µM 2% | [10]; at 33.0 µM -4% | [10]; at 100.0 µM 6%
